Among the data in PubChem BioAssay (NCI) are growth values, retold here.

Assay in all cases: NCI-60 one-dose screen, 48 h (100 = growth as untreated, 0 = no growth, -100 = all killed)
The subject of one test is DU-145 prostate. The settings on record: 10 µM unless noted.
The test system of the next test is K-562 leukemia. The following applies: 10 µM unless noted.
A further test has as its system MALME-3M melanoma. The following applies: 10 µM unless noted.
In a further test the test system is MDA-MB-231 breast. The settings on record: 10 µM unless noted.
The test system of a further test is RXF 393 renal. The following applies: 10 µM unless noted.
In the next test the test system is SF-268 CNS. The settings on record: 10 µM unless noted.
The next test relates to SF-295 CNS. The following applies: 10 µM unless noted.
In another test the test system is SF-539 CNS. The following applies: 10 µM unless noted.
In the next test the test system is UACC-257 melanoma. The settings on record: 10 µM unless noted.
In the next test the test system is M14 melanoma. The following applies: 10 µM unless noted.
The subject of another test is HCT-15 colon. The following applies: 10 µM unless noted.
The subject of a further test is HT29 colon. The settings on record: 10 µM unless noted.
A further test relates to SNB-75 CNS. The following applies: 10 µM unless noted.
The subject of the next test is U251 CNS. The settings on record: 10 µM unless noted.
In the next test the test system is PC-3 prostate. The settings on record: 10 µM unless noted.
In the next test the test system is SK-MEL-5 melanoma. The following applies: 10 µM unless noted.
The subject of a further test is UACC-62 melanoma. The settings on record: 10 µM unless noted.
The subject of another test is LOX IMVI melanoma. The settings on record: 10 µM.
A further test has as its system SK-MEL-28 melanoma. The following applies: 10 µM unless noted.

This is part of a sample that, as a whole, favours compounds with a hit. Of some 83,000 tested, about 20% had one in any assay.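 Percent growth is the endpoint: 0 to 100 indicates growth inhibition (40 means 60% inhibition), 0 means no net growth, and negative values indicate cell death.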 Values without a mark were called inactive. The source made the active and inactive calls. How the source made its calls: active means growth percent below 10; inactive means the rest.

In the case of `Nc1cccc(SCc2cc3ccccc3[nH]c2=O)c1`, the growth in the test on DU-145 prostate is 58.7%; with K-562 leukemia, 9.64% (active); in the test on MALME-3M melanoma it was 72%; in the test on MDA-MB-231 breast it was 57.2%; with RXF 393 renal, 81.5%; in the test on SF-268 CNS, 47.7%. Further, the growth in the test with SF-295 CNS was 19.3%; with SF-539 CNS, 59.9%; in the test on UACC-257 melanoma, 48.5%; with M14 melanoma, 20.5%; in the test on HCT-15 colon, 43.3%; in the test on HT29 colon it was 65.7%. Further, the growth in the test with SNB-75 CNS is 83.1%; in the test on U251 CNS, 64.1%; with PC-3 prostate, 63%; in the test with SK-MEL-5 melanoma, -4.45% (active); in the test on UACC-62 melanoma, 4.09% (active); with LOX IMVI melanoma, 9.48% (active). Further, the growth in the test on SK-MEL-28 melanoma was 61.6%.
As to `Cc1cccc(NC(=O)[C@]23CCC(C)(C)CC2C2=CCC4[C@@]5(C)C[C@@H](O)[C@H](O)[C@@](C)(CO)C5CC[C@@]4(C)[C@]2(C)CC3)c1` (some centres not stated), the growth in the test on DU-145 prostate is 32.2%; with K-562 leukemia it was 15.5%; with MALME-3M melanoma, 28.3%; in the test on MDA-MB-231 breast it was -19.1% (active); in the test on RXF 393 renal, -49% (active); in the test on SF-268 CNS, 41%. For the same compound, the growth is 4.56% (active) in the test with SF-295 CNS; -2.33% (active) in the test with SF-539 CNS; 39.8% in the test on UACC-257 melanoma; 36.1% in the test on M14 melanoma; -5.5% (active) in the test with HCT-15 colon; -56.1% (active) in the test on HT29 colon. Also, the growth is 43.7% in the test on SNB-75 CNS; 27.8% in the test with U251 CNS; 13.3% in the test with PC-3 prostate; -90.7% (active) with SK-MEL-5 melanoma; 20.3% with UACC-62 melanoma; -75.2% (active) in the test on LOX IMVI melanoma. Also, in the test on SK-MEL-28 melanoma, the growth is 32.5%.
As for `O=C(Nc1ccccc1)N1CCN(c2cc(-c3cn(-c4ccccc4)nc3-c3cccc(O)c3)ccn2)CC1`, the growth in the test with DU-145 prostate is 95.3%; with K-562 leukemia, 29.5%; in the test with MALME-3M melanoma it was 84%; in the test with MDA-MB-231 breast, 82.4%; in the test with RXF 393 renal, 90.8%; with SF-268 CNS it was 114%. Also, the growth in the test with SF-295 CNS was 54.8%; in the test with SF-539 CNS, 89.5%; in the test with UACC-257 melanoma, 97.4%; in the test on M14 melanoma, 69.4%; in the test on HCT-15 colon, 21.4%; in the test with HT29 colon it was 75.8%. Further, the growth in the test on SNB-75 CNS is 101%; in the test on U251 CNS, 63%; in the test on PC-3 prostate, 43%; with SK-MEL-5 melanoma, 40%; in the test on UACC-62 melanoma, 50.4%; in the test with LOX IMVI melanoma it was 69.1%. The growth in the test on SK-MEL-28 melanoma is 73.2%.
Consider `COc1ccc(N2N=C(c3ccc4c(c3)OCO4)CC2c2cccc(NC(=O)CCCNS(=O)(=O)c3ccc(F)cc3)c2)cc1` (configuration not stated), for which the growth in the test with DU-145 prostate is 80.3%; in the test on K-562 leukemia it was 35.5%; in the test with MALME-3M melanoma, 77.6%; in the test on MDA-MB-231 breast, 50.2%; in the test with RXF 393 renal, 66.9%; with SF-268 CNS, 52.8%. For the same compound, the growth is 49.2% in the test with SF-295 CNS; 74.9% in the test on SF-539 CNS; 75.7% in the test on UACC-257 melanoma; 49.5% with M14 melanoma; 57.8% in the test on HCT-15 colon; 61.3% with HT29 colon. Also, the growth was 50.6% in the test on SNB-75 CNS; 59.2% in the test with U251 CNS; 42.5% in the test with PC-3 prostate; 48% with SK-MEL-5 melanoma; 66.4% in the test on UACC-62 melanoma; 66.4% in the test on LOX IMVI melanoma. For the same compound, in the test on SK-MEL-28 melanoma, the growth was 75.4%.
As for `CN(C)c1ccnc(CNCCSC2(c3ccc(C(F)(F)F)cc3)c3ccccc3CCc3ccccc32)c1`, the growth in the test on DU-145 prostate was -3.51% (active); with K-562 leukemia, -16.3% (active); in the test on MALME-3M melanoma it was -91.8% (active); in the test with MDA-MB-231 breast, -54.6% (active); in the test with RXF 393 renal, -88.3% (active); in the test on SF-268 CNS, 14.1%. The growth in the test with SF-295 CNS was -96.9% (active); in the test with SF-539 CNS it was -97.6% (active); in the test on UACC-257 melanoma, -59.8% (active); in the test on M14 melanoma it was -75.6% (active); in the test with HCT-15 colon it was -82.8% (active); with HT29 colon it was -65.9% (active). Besides, the growth with SNB-75 CNS was -2.6% (active); in the test with U251 CNS, -94.9% (active); in the test on PC-3 prostate, -35.3% (active); in the test with SK-MEL-5 melanoma, -99.6% (active); in the test with UACC-62 melanoma, -5.98% (active); in the test with LOX IMVI melanoma, -98.1% (active). Further, in the test on SK-MEL-28 melanoma, the growth is -81.7% (active).
For `COc1ccc(-c2nc(SC(C)C)nc(NCCc3c[nH]c4ccccc34)c2C#N)cc1`, the growth in the test with DU-145 prostate is 54%; with K-562 leukemia, 14.5%; with MALME-3M melanoma it was 78.8%; in the test with MDA-MB-231 breast, 26.6%; with RXF 393 renal, -20.3% (active); in the test on SF-268 CNS, 49.8%. Besides, the growth with SF-295 CNS is 33.6%; in the test with SF-539 CNS, 42.7%; in the test with UACC-257 melanoma, 82.5%; with M14 melanoma, 55.7%; with HCT-15 colon, 15.3%; with HT29 colon it was 8.23% (active). Further, the growth in the test with SNB-75 CNS is 65.6%; in the test on U251 CNS it was 27.1%; in the test with PC-3 prostate, 11.7%; with SK-MEL-5 melanoma, 5.52% (active); with UACC-62 melanoma, 73.6%; in the test with LOX IMVI melanoma, 21.2%. The growth with SK-MEL-28 melanoma is 69.7%.
Regarding `COc1ccc(C(SCCNCc2cc(N(C)C)ccn2)(c2ccccc2)c2ccccc2)cc1`, the growth in the test on DU-145 prostate is 7.05% (active); with K-562 leukemia, -28.5% (active); in the test on MALME-3M melanoma it was -91.4% (active); in the test with MDA-MB-231 breast, -33.4% (active); with RXF 393 renal, -21.4% (active); with SF-268 CNS, 22.1%. For the same compound, the growth with SF-295 CNS is -58.8% (active); with SF-539 CNS, -93% (active); with UACC-257 melanoma, -20.9% (active); in the test on M14 melanoma, -46.3% (active); in the test with HCT-15 colon, -19.5% (active); in the test on HT29 colon, -60.2% (active). For the same compound, the growth in the test with SNB-75 CNS is -0.256% (active); in the test on U251 CNS it was -33.9% (active); in the test with PC-3 prostate it was 2.15% (active); with SK-MEL-5 melanoma it was -100% (active); in the test on UACC-62 melanoma, -3.86% (active); in the test on LOX IMVI melanoma, -98.9% (active). The growth with SK-MEL-28 melanoma is -65.3% (active).
As for `Cc1ccc(C(=O)CSc2nc3ccc(F)cc3c(=O)n2-c2ccc(Cl)cc2)cc1`, the growth in the test with DU-145 prostate was 50.4%; in the test with K-562 leukemia it was 88.8%; with MALME-3M melanoma it was 39.6%; with MDA-MB-231 breast, 13.7%; in the test with RXF 393 renal, -10.6% (active); in the test on SF-268 CNS it was 28.9%. For the same compound, the growth in the test with SF-295 CNS is 4.69% (active); with SF-539 CNS it was 2.03% (active); in the test with UACC-257 melanoma, 70.4%; in the test with M14 melanoma it was 56.5%; in the test with HCT-15 colon, 59.2%; in the test on HT29 colon it was 49.9%. Further, the growth is -19.4% (active) in the test with SNB-75 CNS; 19.6% with U251 CNS; 25.9% in the test on PC-3 prostate; 68.1% in the test with SK-MEL-5 melanoma; 71.4% in the test on UACC-62 melanoma; 60.7% in the test with LOX IMVI melanoma. In addition, the growth with SK-MEL-28 melanoma was 77.2%.
